The sequences below were run against T1, GST-Co-NF-kB (Capsaspora owczarzaki, UniProt F1ARL5 200-546) (assay: protein-binding microarray (PBM); PBM: ~300 nM protein, 6 mM HEPES pH 7.8, 80 mM KCl, 0.5 mM EDTA, 0.5 mM EGTA, 6% glycerol, 35 ng/ul poly-dIdC, 1% milk, 1 h, room temperature; Ap Aiptasia and Nv Nematostella (sea anemones) / Co Capsaspora / Aq Amphimedon (sponge) / Dm Drosophila / Hu human; RHD is the Rel homology domain; high values mean tight binding). Conditions: dsDNA, one strand shown.
T1 sequence: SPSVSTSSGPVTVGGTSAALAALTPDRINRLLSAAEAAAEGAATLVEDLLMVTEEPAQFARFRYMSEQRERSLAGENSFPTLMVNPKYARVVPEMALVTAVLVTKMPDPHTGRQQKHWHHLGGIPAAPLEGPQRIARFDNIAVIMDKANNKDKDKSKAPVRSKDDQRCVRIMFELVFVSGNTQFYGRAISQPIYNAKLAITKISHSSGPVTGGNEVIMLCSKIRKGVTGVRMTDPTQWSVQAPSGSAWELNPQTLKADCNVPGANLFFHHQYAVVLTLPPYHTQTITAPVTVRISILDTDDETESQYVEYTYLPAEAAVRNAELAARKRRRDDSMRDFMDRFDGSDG

| Sequence | binding signal |
| --- | --- |
| CCGATTAACATCAATAAAATCCCTGATGTTAATCGGGTCTTGATTCGCTTGACGCTGCTG | 2.13 z-score |
| CCGATTAACATCAGGGGACTTCATGATGTTAATCGGGTCTTGATTCGCTTGACGCTGCTG | 2.35 z-score |
| CCGATTAACATCAGAAATTACCCTGATGTTAATCGGGTCTTGATTCGCTTGACGCTGCTG | 2.87 z-score |
| CCGATTAACATCAGGGCTCCCCATGATGTTAATCGGGTCTTGATTCGCTTGACGCTGCTG | 2.03 z-score |
| CCGATTAACATCAAAAATGCCCCTGATGTTAATCGGGTCTTGATTCGCTTGACGCTGCTG | 2.95 z-score |
| CCGATTAACATCAAAATACCCCTTGATGTTAATCGGGTCTTGATTCGCTTGACGCTGCTG | 4.02 z-score |
| CCGATTAACATCAAACCTTCCCCTGATGTTAATCGGGTCTTGATTCGCTTGACGCTGCTG | 6.54 z-score |
| CCGATTAACATCAGAAATACCCATGATGTTAATCGGGTCTTGATTCGCTTGACGCTGCTG | 1.74 z-score |
| CCGATTAACATCAAGGGGGGTTATGATGTTAATCGGGTCTTGATTCGCTTGACGCTGCTG | 3.05 z-score |
| CCGATTAACATCAGATCCCCCCCTGATGTTAATCGGGTCTTGATTCGCTTGACGCTGCTG | 6.72 z-score |

From paper PMC5700166
